Screening results as filed in PubChem.
An excerpt weighted towards active compounds, which were near 3.8% of everything screened.
HT1080-NT tox = kills 2HG-producing HT-1080-NT fibrosarcoma cells | HT-1080-NT fibrosarcoma viability, CellTiter-Glo ATP luminescence, 48 h | Potency, µM (titrated, usually from 46.1 µM), inactives show at the top dose activity, negative = less viability, hits mostly cytotoxic | hit rate 1.6% among 360,000;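 further: NT is the 2HG producing partner of a matched IDH1 knockdown line; 0% = DMSO-treated cells and -100% = media-only wells without cells; nearly all actives have a fitted effect of over 55% in size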
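Toxicity toward the 2HG-producing NT line was scored as %Activity, normalised to DMSO and no-cell wells, from CellTiter-Glo luminescence after 48 hours' treatment.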
ATXN2 expr inh = reduces ATXN2 reporter expression in HEK-293 cells; hit rate 0.72% among 360,000; Potency, µM (titrated, usually from 57 µM), inactives show top-dose activity change, negative = inhibition, most hits filed as inhibitors; HEK-293 ATXN2-luciferase reporter, luminescence, 24 h; further: on the % scale 0 is the no-effect control and ±100 the full control effect; nearly all actives have a fitted effect of over 55% in size
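qHTS (up to 57 uM final) was run with 24 h compound exposure of reporter cells at 37 °C. Each well was multiplexed: SteadyGlo luminescence measured ATXN2-luciferase expression after a fluorogenic Gly-Phe-AFC viability readout (25 uM final).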
S2 tox = cell viability loss in ATXN counter-screen; hit rate 0.49% among 400,000; S2 cells (HEK-293 line with an ATXN2-luciferase reporter) viability, CellTiter-Fluor protease fluorescence, 24 h; Potency, µM (highest dose often 56.7 µM), most hits filed as cytotoxic; AID 651635; further: nearly all actives have a fitted effect of over 40% in size
HT1080 IDH1KD tx = kills HT-1080 cells with IDH1 knockdown; HT-1080 IDH1 knockdown viability, ATP luminescence, 48 h; Potency, µM (titrated, usually from 46.1 µM), without a hit: top-dose activity, negative = toxicity, usual class: cytotoxic; hit rate 2% among 360,000;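 further: 0% = DMSO wells and -100% = cell-free medium wells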
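Assay cells: HT-1080 with IDH1 knockdown, 750 per well, RPMI/5% FBS. Exposure: 48 h at 37 °C following 2 h pre-incubation. Read: CellTiter-Glo luminescence; fitted concentration-response, curve class assigned.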
HepG2 viability = counter-screen for TGF-b inhibitors: cytotoxicity in HepG2 cells | HepG2 CAGA-GFP viability, ATP luminescence, 18 h | Potency, µM (titrated, usually from 46.1 µM), without a hit: at the highest dose activity change, negative = cytotoxicity, most hits filed as cytotoxic | hit rate 0.76% among 410,000
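HepG2 CAGA-GFP cells (1000/well, DMEM with 1% FBS) received compound, then TGF-beta at 500 pg/mL final, and were incubated 18 hours at 37 degrees C. Viability was read by CellTiter-Glo luminescence. Media-only wells were set as complete cell-killing and DMSO as no toxicity.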
TGFb SMAD3 inh = blocks TGF-b signaling; HepG2 CAGA-GFP TGF-b/SMAD3 reporter, GFP fluorescence, 18 h; TGF-beta stimulated, 500 pg/mL final; Potency, µM (titrated, usually from 46.1 µM), inactives show top-dose activity, negative = inhibition, hits mostly inhibitors; hit rate 1.2% among 410,000; AID 588855; further: on the % scale 0 is the no-effect control and ±100 the full control effect; nearly all actives have a fitted effect of over 65% in size
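Inhibition was scored as loss of TGF-beta-induced (500 pg/mL final, 18 hours, 37 degrees C) GFP in HEPG2 cells carrying a CAGA-GFP reporter, in DMEM with 1% FBS. Well GFP was summed per cell; Activity was normalised to unstimulated and stimulated DMSO wells, then concentration-response fitting.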
Numbers without * were called inactive; i = inactive; ? = inconclusive; nt = not tested or not shown; [ ] = dose if it differs, or a comment. The call rests on the fitted dose curve; in most records, active means well fitted curve in the direction sought with a large enough effect; inconclusive means small, poorly fitted or top-dose-only effect, or another doubt; inactive means no such curve, though single readings can be large; an effect the other way counts as inactive or inconclusive. Potency means the concentration at half of the fitted maximal effect.

SMILES	HT1080-NT tox	ATXN2 expr inh	S2 tox	HT1080 IDH1KD tx	HepG2 viability	TGFb SMAD3 inh
CCOc1ccc(-c2cc(NC(=O)Nc3ccccc3Cl)c(C(=O)OC)s2)cc1	nt	nt	nt	nt	-17%	-9%
CC(C)(C)CC(C)(C)NC(=O)CSCC(=O)Nc1ccc2ccccc2c1	16µM*	2%	i	-1%[9.24 µM]	-100%	?
CCOc1ccccc1N1CC(c2nc3ccccc3n2CCCCOc2ccccc2)CC1=O (stereo not given)	nt	-7%	i	nt	-1%	?
C=C1CN(C(C(=O)OC)C(C)C)S(=O)(=O)c2ccc(F)cc21 (stereo not given)	nt	nt	nt	nt	0%	-20%
CCOc1ccccc1-n1c(CN2CCN(C(=O)c3ccco3)CC2)nc2ccccc2c1=O	5.6µM*	-19%	i	10µM*	8%	18%
CC(=O)NCCNC(=O)c1ccc(Cn2c(=O)[nH]c3ccsc3c2=O)cc1	3%	4%	i	4%	19%	0%
Cc1ccn2c(Nc3ccc(C(C)C)cc3)c(-c3cccs3)nc2c1	nt	40%	i	nt	-35%	-10%
Cn1cc(CNC2CCN(c3cccc(NC(=O)c4cccnc4)c3)CC2)cn1	nt	nt	i	nt	nt	nt
CCC1CCCCN1CC(=O)Nc1cc(C)nn1-c1nc(C)cc(C)n1 (stereo not given)	3.5µM*	?	i	4.5µM*	-33%	?
Cc1ccc(-c2cc(C(F)F)nc(S(C)(=O)=O)n2)cc1	23µM*	?	?	21µM*	-188%	?
Cc1ccc(S(=O)(=O)N2CCN(c3nc(-c4cccs4)nc4c3ncn4COC(=O)C(C)(C)C)CC2)cc1	5%	nt	nt	0%	nt	nt
Cc1c(C(=O)NCC2COCCO2)cnn1-c1ncc2c(n1)-c1ccccc1CC2 (stereo not given)	nt	nt	i	nt	nt	nt
COc1ccc(CCN2CCCn3c2nc2c3c(=O)[nH]c(=O)n2C)cc1OC	?	-24%	i	18µM*	7%	19%
CCCOP(=O)(c1ccc(N(C)C)cc1)C(Nc1ccccc1)c1ccc(C)cc1 (stereo not given)	?	?	i	15µM*	-41%	?
CCCCNC(=S)N/N=C/C1=CCC2CC1C2(C)C (stereo not given)	-4%	2%	i	-10%	2%	11µM*
O=C(c1ccccc1)c1cc(Cl)ccc1N1C(=O)C=CC1=O	18µM*	-17%	?	23µM*	-88%	?
CCN(CC)Cc1cc(Nc2c3ccccc3nc3c4ccccc4n(C)c23)cc(CN(CC)CC)c1O	18µM*	20µM*	32µM*	?	-57%	-30%
CCOc1ccc(S(=O)(=O)NCC(c2ccco2)S(=O)(=O)c2ccc(C)cc2)cc1 (stereo not given)	nt	nt	nt	nt	2%	?
CC(C)CCNC(=O)C(=O)Nc1ccc2c(c1)N(S(=O)(=O)c1cccs1)CCC2	3.3µM*	2%	i	2.6µM*	0%	5%
COc1ccccc1-c1cc(C(F)(F)F)nc(N2CCCC2)n1	1%	4%	i	5%	-14%	-21%
CSc1nn(Cc2ccc(C)cc2)c(N)c1S(=O)(=O)c1ccccc1	nt	-20%	i	nt	-33%	?
Oc1c(Br)cc(Br)cc1/C=N/Nc1ccc(Cl)nn1	-7%	2.8µM*	?	-25%	-18%	-5%
Cc1cc(NC(=O)COC(=O)c2ccccc2OCCOc2ccccc2)ccc1Br	5%	nt	nt	1%	nt	nt
CCc1ccccc1NC(=O)CN1C(=O)C2CCCN2c2ccc(S(=O)(=O)N(CC)CC)cc21 (stereo not given)	nt	nt	nt	nt	-29%	-20%
C/C(=N/NC(=O)c1cccs1)c1c(C)[nH]n(-c2nc3ccccc3s2)c1=O	2.3µM*	?	i	2.6µM*	1µM*	-27%
SMILES	HT1080-NT tox	ATXN2 expr inh	S2 tox	HT1080 IDH1KD tx	HepG2 viability	TGFb SMAD3 inh
CCOC(=O)/C=C(\C)Sc1cc(O)c2ccccc2c1O	23µM*	nt	?	23µM*	5.6µM*	3.2µM*
Cc1ccc(CN2CCC(CNC(=O)c3cc4ccc5cccnc5c4[nH]3)CC2)cc1	nt	nt	nt	nt	13µM*	?
COc1cccc(C(=O)N2c3nc(-c4ccco4)nn3C3(CCCCC3)[C@@H]3CCCC[C@@H]32)c1	nt	nt	nt	nt	-19%	-12%
COc1cccc(-c2ccc(NC(=O)C3=C(C(=O)O)CCC3)c(F)c2)c1	nt	-16%	nt	nt	nt	nt
O=C(c1ccc(F)c(F)c1)N1CCOc2ccc(CN3CCN(Cc4ccccn4)CC3)cc2C1	nt	nt	i	nt	nt	nt
COc1ccc(CN2CCc3c([nH]c4ccccc34)C2)c(OC)c1C	?	-36%	i	15µM*	-21%	0%
NS(=O)(=O)c1ccc(S(=O)(=O)N2CCN(c3nc(-c4cccs4)nc4ccccc34)CC2)cc1	nt	nt	nt	nt	0%	-27%
COc1ccc(/C=C2/SC(=S)NC2=O)cc1OCc1ccccc1	-12%	-18%	?	-14%	-40%	-2%
C=C1CC2C(=O)N(Cc3cc(OC)ccc3OC)C(C(=O)OCC)C1N2C (stereo not given)	nt	nt	nt	nt	-26%	2%
CC(=O)Oc1c(C)c2c3c(c1OC(C)=O)[C@@H](C)CC[C@@H]3[C@@H](C)C[C@H]2C=C(C)C	-5%	6%	i	-9%	-9%	-28%
CC(=O)Nc1cc(-c2ccc(N3CCN(C)CC3)cc2)cn2c(-c3cccc(C(C)=O)c3)cnc12	-19%	-37%	i	-29%	-59%	?
COCCCn1c(O)c(/C=C2\N=C(C#N)C(=Nc3ccc(C)cc3)O2)sc1=S	?	?	35µM*	?	-50%	?
O=C(CN1C(=O)c2cccnc2Oc2ccc(Cl)cc21)Nc1cccc(C(F)(F)F)c1	nt	nt	nt	nt	-28%	-25%
O=C(O)COc1nn(Cc2ccccc2)c2ccccc12	nt	0%	i	nt	nt	nt
C=C(C)COc1ccc(-c2[nH]ncc2-c2ccccc2)c(O)c1	?	-21%	i	?	-98%	11µM*
CCOC(=O)c1ccc(NC(=O)CC2C(=O)N(c3ccccc3)C(=O)N2C2CCCCC2)cc1 (stereo not given)	nt	0%	?	nt	-5%	-8%
COc1ccc(C(=O)c2sc(Nc3ccccc3)nc2N)cc1	-16%	-5%	i	-18%	-54%	11µM*
CC1CCN(c2ccccc2NC(=O)c2ccc([N+](=O)[O-])o2)CC1	1%	2%	i	-16%	5%	17%
CS(=O)(=O)c1ccc(C(=O)OCC(=O)NC(=O)NC2CCCCC2)cc1[N+](=O)[O-]	nt	nt	nt	nt	6.3µM*	4.5µM*
